The whole screen tested about 310,000 compounds, of which about 2,200 (0.71%) showed an effect of 50% or more. The effect is printed as a negative number. The sample as a whole holds a higher share of strong results than the screen did.
Biological target: human ether-à-go-go-related gene (hERG) potassium channel (human, UniProt Q12809)
Test: primary screen, population patch clamp on CHO cells stably expressing hERG; higher = less effect of the substance

human ether-à-go-go-related gene (hERG) potassium channel, sequence (Q12809 whole entry, looked up): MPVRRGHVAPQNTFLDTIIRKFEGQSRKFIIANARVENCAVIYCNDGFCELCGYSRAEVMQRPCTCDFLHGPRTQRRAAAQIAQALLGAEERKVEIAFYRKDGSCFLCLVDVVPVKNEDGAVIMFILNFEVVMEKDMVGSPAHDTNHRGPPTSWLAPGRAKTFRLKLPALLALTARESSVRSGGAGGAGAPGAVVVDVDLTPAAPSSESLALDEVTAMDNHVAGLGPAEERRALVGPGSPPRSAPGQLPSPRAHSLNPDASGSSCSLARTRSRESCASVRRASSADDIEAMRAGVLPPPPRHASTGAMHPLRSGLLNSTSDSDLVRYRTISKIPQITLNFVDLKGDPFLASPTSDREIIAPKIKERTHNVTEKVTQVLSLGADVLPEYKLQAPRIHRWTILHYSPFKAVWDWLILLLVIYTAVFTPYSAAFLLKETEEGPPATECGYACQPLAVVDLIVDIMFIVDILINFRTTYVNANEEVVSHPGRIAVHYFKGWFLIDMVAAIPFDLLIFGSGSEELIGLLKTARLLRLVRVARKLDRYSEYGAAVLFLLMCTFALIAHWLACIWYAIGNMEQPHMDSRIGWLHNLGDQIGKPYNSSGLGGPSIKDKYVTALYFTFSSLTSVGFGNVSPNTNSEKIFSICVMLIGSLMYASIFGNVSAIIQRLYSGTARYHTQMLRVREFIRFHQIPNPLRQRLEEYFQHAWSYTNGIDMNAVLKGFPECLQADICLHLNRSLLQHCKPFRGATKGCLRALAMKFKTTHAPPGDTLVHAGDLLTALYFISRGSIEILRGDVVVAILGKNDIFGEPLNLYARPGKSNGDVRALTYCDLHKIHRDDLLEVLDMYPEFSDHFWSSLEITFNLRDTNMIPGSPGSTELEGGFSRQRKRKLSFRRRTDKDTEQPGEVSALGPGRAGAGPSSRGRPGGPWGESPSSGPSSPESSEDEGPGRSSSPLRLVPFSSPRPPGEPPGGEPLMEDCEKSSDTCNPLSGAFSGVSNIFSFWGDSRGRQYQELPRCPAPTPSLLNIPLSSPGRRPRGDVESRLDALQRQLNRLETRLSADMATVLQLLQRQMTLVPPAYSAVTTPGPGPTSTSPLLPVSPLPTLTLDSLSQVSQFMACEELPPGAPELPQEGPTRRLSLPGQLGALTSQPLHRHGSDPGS

Going from `Cc1nn2c(-c3ccccc3)ccnc2c1-c1ccccc1` to `Cc1onc(-c2ccccc2)c1C(=O)OCc1nnc(-c2ccccc2)o1`, the “hERG current change (%, negative = inhibition) at 1uM” value falls from 7.57% to 5.73%.

Compared with `CC(C)Oc1ccc(/C(O)=C2/C(=O)C(=O)N(Cc3cccnc3)C2c2ccco2)cc1` (stereo not shown), `CS(=O)(=O)Nc1ccc(C(=O)Nc2ccccc2C(=O)NCc2ccco2)cc1` is lower in “hERG current change (%, negative = inhibition) at 1uM” value: 14.2% for the first, -58% for the second.

First: Cc1cc(C)c(S(=O)(=O)N2CCOC2CNC(=O)C(=O)NCCCN2CCCC2=O)c(C)c1 (stereo not shown)
Second: CC(=O)N1CCc2cc(S(=O)(=O)CCC(=O)Nc3cc(C)cc(C)c3)ccc21
The “hERG current change (%, negative = inhibition) at 1uM” value of the first is lower: 7.05% for the first, 8.33% for the second.

Compared with `O=C(c1ccccc1)c1c[nH]c(C(=O)C(Cl)(Cl)Cl)c1`, `CS(=O)(=O)Nc1ccccc1C(=O)NCc1ccco1` is lower in “hERG current change (%, negative = inhibition) at 1uM” value: 16% for the first, 1.75% for the second.

Going from `COC/C=C/C1=CC2=CC(=O)C(C)(OC(=O)c3cnc4ccccc4n3)C(=O)C2=CN1C1CCCCC1` (stereo not shown) to `O=C(/C=C/c1ccccc1)N(c1ccccn1)C1CCCCC1`, the “hERG current change (%, negative = inhibition) at 1uM” value falls from 9.88% to 3.14%.

Going from `Cc1csc(NC(=O)CSc2nncs2)n1` to `Cc1ccc2nc(SCC(=O)N/N=C/c3ccco3)cc(C)c2c1`, the “hERG current change (%, negative = inhibition) at 1uM” value rises from 8.29% to 9.47%.

First: CC(NC(=O)Cc1cccs1)c1ccc2c(c1)OCO2 (stereo not shown)
Second: O=C(c1ccc2nc3ccccc3c(=O)n2c1)N1CCN(Cc2ccc3c(c2)OCO3)CC1
The “hERG current change (%, negative = inhibition) at 1uM” value of the first is higher: -4.41% for the first, -12.2% for the second.

Going from `CCOC(=O)c1cccc(Nc2ncnc3ccc(C)cc23)c1` to `Cc1ccc2nc(N/N=C/c3ccco3)cc(C)c2c1`, the “hERG current change (%, negative = inhibition) at 1uM” value falls from -3.73% to -62.9%.

Compared with `CC(C)OCCCNC(=O)COc1ccc2oc3c(c2c1)CCCC3`, `CCN(CC)CCCNC(=O)COc1ccc2oc3c(c2c1)CCCC3.Cl` is lower in “hERG current change (%, negative = inhibition) at 1uM” value: 11.1% for the first, 6.07% for the second.

Going from `CC(C)N(CCNC(=O)COc1ccc2oc3c(c2c1)CCCC3)C(C)C` to `CC1(C)CC(=O)c2cc(OCC(=O)NCCN3CCOCC3)ccc2O1`, the “hERG current change (%, negative = inhibition) at 1uM” value rises from -52.7% to 16.6%.

Compared with `O=C(NCCN=C1NS(=O)(=O)c2ccccc21)c1ccc2nccnc2c1`, `O=C(CSCc1ccccn1)Nc1ccccc1` is lower in “hERG current change (%, negative = inhibition) at 1uM” value: 18.3% for the first, -0.275% for the second.

First: O=C(CSCc1cccc(CSCC(=O)Nc2ccccc2)n1)Nc1ccccc1
Second: O=C(CSCc1cccc(CSCC(=O)Nc2ccc3ccccc3c2)n1)Nc1ccc2ccccc2c1
The “hERG current change (%, negative = inhibition) at 1uM” value of the first is lower: -59.7% for the first, 8.91% for the second.

First: C=CCNC(=O)c1sc(=S)n(-c2ccc(C(=O)OCC)cc2)c1N
Second: CCOC(=O)N1CCN(C(=O)C2CCN(C(=O)c3ccc([N+](=O)[O-])cc3)CC2)CC1
The “hERG current change (%, negative = inhibition) at 1uM” value of the first is higher: 2.24% for the first, -26.9% for the second.

First: O=C(c1cccn2c(=O)c3cc(Cl)ccc3nc12)N1CCN(Cc2ccc3c(c2)OCO3)CC1
Second: O=C(c1cccn2c(=O)c3ccccc3nc12)N1CCN(Cc2ccc3c(c2)OCO3)CC1
The “hERG current change (%, negative = inhibition) at 1uM” value of the first is higher: -33.5% for the first, -54.4% for the second.

First: CCOc1ccc(C(=O)N2CCC(C(=O)c3ccc4c(c3)OCCO4)CC2)cc1
Second: O=C(c1ccc2c(c1)OCCO2)C1CCN(C(=O)c2ccc(F)cc2)CC1
The “hERG current change (%, negative = inhibition) at 1uM” value of the first is lower: -61.5% for the first, 4.28% for the second.

First: CCOc1ccc(C(=O)C2CCN(C(=O)c3ccc([N+](=O)[O-])cc3)CC2)cc1
Second: O=C(Oc1cccc([N+](=O)[O-])c1)C1CCN(C(=O)c2ccc(F)cc2)CC1
The “hERG current change (%, negative = inhibition) at 1uM” value of the first is lower: -81.1% for the first, -3.31% for the second.

Compared with `O=C(CCC(=O)c1ccc(F)cc1)OCc1nnc(-c2ccc([N+](=O)[O-])cc2)o1`, `O=C(OCc1nnc(-c2ccc([N+](=O)[O-])cc2)o1)C1CCN(C(=O)c2ccc(F)cc2)CC1` is lower in “hERG current change (%, negative = inhibition) at 1uM” value: 1.72% for the first, -71.4% for the second.

Compared with `O=C(c1ccc2c(c1)OCCO2)C1CCN(C(=O)c2ccc(F)c(F)c2)CC1`, `CCOC(=O)C1CCN(C(=O)C2CCN(C(=O)c3ccc([N+](=O)[O-])cc3)CC2)CC1` is lower in “hERG current change (%, negative = inhibition) at 1uM” value: 2.71% for the first, -28.2% for the second.

Compared with `Cc1onc(-c2ccccc2Cl)c1C(=O)OCc1nnc(-c2ccccc2)o1`, `Cc1onc(-c2ccccc2)c1C(=O)OCc1nnc(-c2ccc([N+](=O)[O-])cc2)o1` is lower in “hERG current change (%, negative = inhibition) at 1uM” value: 3.84% for the first, -51.2% for the second.

Going from `Cc1nc(-c2ccc(C(=O)N3CCCC3)cc2)cs1` to `COc1ccc(C(=O)N2CCCC(Nc3ccc(C)c(C)c3)C2)cc1` (stereo not shown), the “hERG current change (%, negative = inhibition) at 1uM” value falls from 9.11% to -0.108%.

First: Cc1cccc(C(=O)NCC(=O)NC2CCC(C)CC2)c1 (stereo not shown)
Second: Cc1cccc2c1-c1sc(C(=O)NCCCN3CCC(C)CC3)cc1CO2
The “hERG current change (%, negative = inhibition) at 1uM” value of the first is higher: 1.64% for the first, -5.27% for the second.

Compared with `COCCN(Cc1cc2cc(C)ccc2n2nnnc12)C(=S)Nc1ccccc1C`, `CCN(CC)CCn1c(NS(=O)(=O)c2ccc(C)cc2)nc2ccccc21` is lower in “hERG current change (%, negative = inhibition) at 1uM” value: 17% for the first, -17.8% for the second.

First: O=C(/C=C/c1cn(-c2ccccc2)nc1-c1cccc(Cl)c1)N1CCN(c2ccccn2)CC1
Second: O=C1C(Cl)=C(N2CCN(Cc3ccccc3)CC2)C(=O)N1c1ccccc1
The “hERG current change (%, negative = inhibition) at 1uM” value of the first is higher: 11% for the first, 8.07% for the second.

First: O=C(NC(=S)Nc1cccc2c(O)cccc12)c1cccc(Br)c1
Second: Cc1ccccc1NC(=O)/C(=C\c1cccs1)NC(=O)c1ccco1
The “hERG current change (%, negative = inhibition) at 1uM” value of the first is higher: 8.92% for the first, -3.3% for the second.

Going from `O=C(Nc1nccs1)c1nc[nH]c1C(=O)N1CCc2ccccc2C1` to `O=C(NCCCN1CCc2ccccc2C1)Nc1ccc(Cl)cc1`, the “hERG current change (%, negative = inhibition) at 1uM” value falls from 3.14% to -44.5%.

Going from `COc1ccc(OC)c(-c2cc(C(=O)NCc3ccc(Cl)cc3)no2)c1` to `CCN(CC)CCn1c(NC(=O)c2ccc(Cl)cc2)nc2ccccc21`, the “hERG current change (%, negative = inhibition) at 1uM” value falls from 12.1% to -0.305%.

First: CN1CCN(C(=O)/C(=C\c2cccs2)NC(=O)c2ccco2)CC1
Second: CN1CCN(C(=O)/C(=C/c2cccs2)NC(=O)c2ccco2)CC1
The “hERG current change (%, negative = inhibition) at 1uM” value of the first is lower: -65.2% for the first, -62.1% for the second.

Compared with `O=C(N/C(=C\c1cccs1)C(=O)N1CCOCC1)c1ccco1`, `O=C(N/C(=C/c1cccs1)C(=O)N1CCOCC1)c1ccco1` is higher in “hERG current change (%, negative = inhibition) at 1uM” value: -2.36% for the first, 9.85% for the second.

Compared with `Cc1ccc(NC(=O)/C(=C/c2cccs2)NC(=O)c2ccco2)cc1`, `CS(=O)(=O)Nc1ccc(C(=O)NCc2ccco2)cc1` is lower in “hERG current change (%, negative = inhibition) at 1uM” value: 17% for the first, 16.3% for the second.

Going from `COCc1cc(Sc2ccc(OC)cc2)nc(-c2ccccc2)n1` to `COc1ccc(-c2c[n+]3c(n2-c2ccccc2)SCC3)cc1.[Br-]`, the “hERG current change (%, negative = inhibition) at 1uM” value falls from 16.2% to -6.21%.

Going from `CCCCN(C)C(=O)c1nc2ccccn2c1CN1CCN(C/C=C/c2ccccc2)CC1` to `CCCCN(C)C(=O)c1nc2ccccn2c1CN1CCN(c2ncccn2)CC1`, the “hERG current change (%, negative = inhibition) at 1uM” value rises from -80.8% to 6.17%.

Compared with `CCCCN(C)C(=O)c1nc2ccccn2c1CN1CCSCC1`, `CCn1cc(Br)c(C(=O)N(C)Cc2ccccc2)n1` is lower in “hERG current change (%, negative = inhibition) at 1uM” value: 12.1% for the first, 11.4% for the second.

First: CC(C)(C)c1ccc(C(=O)O/N=C(\N)c2ccccn2)cc1
Second: CC(C)CC(=O)Nc1ccc(C(=O)NNC(=O)C(c2ccccc2)c2ccccc2)cc1
The “hERG current change (%, negative = inhibition) at 1uM” value of the first is higher: 13.9% for the first, 12.2% for the second.

Compared with `O=C(CN1C(=O)/C(=C/c2ccccc2)SC1=S)Nc1cccnc1`, `CCOC(=O)N1CCC(N2C(=O)c3ccccc3C2Nc2ccccc2)CC1` (stereo not shown) is lower in “hERG current change (%, negative = inhibition) at 1uM” value: 9.4% for the first, 6.14% for the second.

Going from `O=C(CC1CCCCC1)NCc1ccco1` to `COc1cccc(NC(=O)NCCN2CCCCC2)c1`, the “hERG current change (%, negative = inhibition) at 1uM” value falls from 7.39% to 4.59%.

First: CCCN(CCC)CC(O)COc1ccccc1C(=O)Nc1ccccc1.Cl (stereo not shown)
Second: CCCCN(CCCC)CC(O)COc1ccccc1C(=O)Nc1ccccc1 (stereo not shown)
The “hERG current change (%, negative = inhibition) at 1uM” value of the first is higher: -35.8% for the first, -55% for the second.

First: CCCCN(CCCC)CC(O)COc1ccccc1Br.Cl (stereo not shown)
Second: CCN(CC)CCn1c(NS(=O)(=O)c2ccc(Cl)cc2)nc2ccccc21.Cl
The “hERG current change (%, negative = inhibition) at 1uM” value of the first is higher: 1.61% for the first, -69% for the second.

First: Cc1nc2ccc(Br)cc2c2c1CC(CO)O2 (stereo not shown)
Second: Cc1cc(N/N=C/c2ccco2)c2ccccc2n1
The “hERG current change (%, negative = inhibition) at 1uM” value of the first is higher: 15.9% for the first, 10.7% for the second.

Going from `CCOC(=O)N1CCN(C(=O)c2oc3ccc(S(=O)(=O)N4CC(C)CC(C)C4)cc3c2C)CC1` (stereo not shown) to `CCOC(=O)N1CCC(N2C(=O)c3ccccc3C2Nc2c(C)cccc2C)CC1` (stereo not shown), the “hERG current change (%, negative = inhibition) at 1uM” value falls from 0.354% to -57.6%.

First: COCCOC(=O)C1=C(N)Oc2c(c(=O)oc3ccccc23)[C@@]12C(=O)Nc1ccccc12
Second: CCOC(=O)N1CCC(N2C(=O)c3ccccc3C2Nc2ccccc2C)CC1 (stereo not shown)
The “hERG current change (%, negative = inhibition) at 1uM” value of the first is higher: 12.1% for the first, -8.54% for the second.

Compared with `CCOc1ccc(-n2c(-c3ccc(Cl)cc3)c[n+]3c2SCC3)cc1.[Br-]`, `Clc1ccc(-c2c[n+]3c(n2-c2ccccc2)SCC3)cc1.[Cl-]` is higher in “hERG current change (%, negative = inhibition) at 1uM” value: -60.8% for the first, 3.68% for the second.

First: Cc1cccc2c1-c1sc(C(=O)NCCCN3CCCC(C)C3)cc1CO2 (stereo not shown)
Second: CCCN1CCN(CCCNC(=O)c2cc3c(s2)-c2c(C)cccc2OC3)CC1
The “hERG current change (%, negative = inhibition) at 1uM” value of the first is higher: 16.2% for the first, -67.5% for the second.

Compared with `Cc1cccc2cc(CN(Cc3ccc(F)cc3)C(=O)N3CCOCC3)c(=O)[nH]c12`, `CSc1cccc(NC(=S)NCCCN2CCN(c3ccc(F)cc3)CC2)c1` is lower in “hERG current change (%, negative = inhibition) at 1uM” value: 1.19% for the first, -3.39% for the second.

First: CC1(C)CC(=O)c2cc(OCC(=O)NCCCN3CCN(c4ccccc4F)CC3)ccc2O1
Second: CC1(C)CC(=O)c2cc(OCC(=O)NCCCN3CCN(c4ccc(F)cc4)CC3)ccc2O1
The “hERG current change (%, negative = inhibition) at 1uM” value of the first is higher: -26% for the first, -60.3% for the second.

First: CC1CCN(CCCNC(=O)c2cc3sccc3n2C)CC1
Second: Cn1c(C(=O)NCCCN2CCCCC2)cc2sccc21
The “hERG current change (%, negative = inhibition) at 1uM” value of the first is lower: -23.6% for the first, -13.7% for the second.

Compared with `COc1ccc(NC(=O)NCCCN2CCc3ccccc3C2)cc1`, `COc1ccc(NC(=O)NCCN2CCc3ccccc3C2)cc1` is higher in “hERG current change (%, negative = inhibition) at 1uM” value: -69.5% for the first, -1.55% for the second.

First: COc1ccc(N2CCN(CCCNC(=O)c3cc4sccc4n3C)CC2)cc1
Second: COc1cccc(NC(=O)NCCCN2CCN(c3ccc(F)cc3)CC2)c1
The “hERG current change (%, negative = inhibition) at 1uM” value of the first is lower: -77.7% for the first, -51% for the second.

From publication PMC4336329 (PLoS ONE, 2015)
